Assay results published in PubChem BioAssay AID588475 (Sanford-Burnham Center for Chemical Genomics, 2011).
Hit rate of the full screen: of about 350,000 compounds, about 2,100 (0.6%) were called active.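 The calls were made as follows: active = inhibition of the ligand-induced calcium signal above about 50% at the single tested concentration (limit read from the data); inactive = the rest.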 The sample as a whole holds a higher share of actives than the screen did.

Experiment: blockers of CRF-evoked CRF-R2/CRF-BP calcium response – cell-based, HEK293, calcium dye fluorescence, uHTS, primary screen (AID 588475)
Settings: CRF-induced calcium fluorescence, at 11.8 µM, stronger effect = higher value

| SMILES | inhibition |
| --- | --- |
| Nc1nc(SCC(=O)Nc2cc(C(F)(F)F)ccc2Cl)[nH]c(=O)c1NC(=O)c1ccco1 | 0.81% (inactive) |
| Cc1nonc1C1CCCN1Cc1nc(-c2ccc(F)cc2F)oc1C (configuration not stated) | 17.3% (inactive) |
| O=C1c2ccccc2-c2ncnc3c(N4CCOCC4)cc(N4CCOCC4)c1c23 | 54% (active) |
| COc1ccccc1C(=O)N1CCN=C1SCc1cccnc1 | 11.4% (inactive) |
| CN1CCOC1c1ccc(C2OCCN2C)cc1 (configuration not stated) | 4.93% (inactive) |
| CN(C)CCCO/N=C(\c1ccccc1)c1ccncc1 | 1.7% (inactive) |
| CN(C)CCCN(Cc1cc2cc3c(cc2[nH]c1=O)OCCO3)C(=O)NC1CCCCC1 | -6.7% (inactive) |
| CCOC(=O)Cn1c2c(c(-c3ccccc3OC)cc1=O)CCCC2 | 57.5% (active) |
| CCCNS(=O)(=O)c1ccc(CCC(=O)N2CCCC2)cc1 | 0.99% (inactive) |
| Cc1cc(C(=O)OC(C)C(=O)NC2CCCCC2C)c(C)o1 (configuration not stated) | -2.53% (inactive) |
| COc1ccc(Cn2c(O)c(/C=C3/C=CC=N3)c(=O)[nH]c2=O)cc1 | 0.93% (inactive) |
| O=C(Nc1cc(-c2ccccc2)nn1-c1ccccc1F)c1ccc([N+](=O)[O-])cc1 | -5.97% (inactive) |
| O=S(=O)(Nc1ccccc1N1CCOCC1)c1ccc(Cl)s1 | -0.68% (inactive) |
| Cc1ccc(CNC(=O)c2cc(-c3ccccc3C)n(CC3CC(c4cccc([N+](=O)[O-])c4)=NO3)n2)cc1 (configuration not stated) | 78.1% (active) |
| CSc1nnc(NC(=O)c2nc(S(=O)(=O)Cc3ccc(C)cc3)ncc2Cl)s1 | 25.7% (inactive) |
| Cc1cc(NC(=O)CN2C(=O)NC(CCc3ccccc3)C2=O)no1 (configuration not stated) | 5.91% (inactive) |
| CSc1nnc(-c2ccc(C(F)(F)F)cn2)o1 | 4.97% (inactive) |
| CCCc1nc(SCC(=O)Nc2ccccc2OC)c2c(=O)n(C)c(=O)n(C)c2n1 | -6.56% (inactive) |
| O=C(CCC(=O)OCC(F)(F)C(F)F)NCc1ccccc1 | 108% (active) |
| Cc1c(OC(C)C(=O)NCC2CCC(C(=O)O)CC2)ccc2c1oc(=O)c1ccccc12 (configuration not stated) | 4.13% (inactive) |
| CCC(C)[C@H](NC(=O)N1CCn2c1nc1ccccc12)C(=O)NCc1ccc(OC)cc1 (some centres not stated) | 52.2% (active) |
| Cc1cc(-c2nnc(SCC(=O)Nc3ccc(S(N)(=O)=O)cc3)n2N)n[nH]1 | 9.63% (inactive) |
| COC(=O)C(CC(=O)Nc1cc(C)ccc1C)Nc1ccccc1OC (configuration not stated) | 70.2% (active) |

| SMILES | inhibition |
| --- | --- |
| O=C(NCCC1=CCCCC1)c1ccc(-n2cncn2)cc1 | -5.9% (inactive) |
| O=C(Cc1cccs1)N(CC1CCCO1)C1(C(=O)NC2CCCCC2)CCCCC1 (configuration not stated) | -14.9% (inactive) |
| COc1ccc(CCN2C(=O)C(C)=C(C)C2=O)cc1OC | -6.13% (inactive) |
| Cc1nc2ccc(NC(=O)c3cccc(S(=O)(=O)N4CCOCC4)c3)cc2s1 | 116% (active) |
| COCCCNC(=O)C1CCC(CNS(=O)(=O)c2ccc(OC)cc2)CC1 (configuration not stated) | 5.65% (inactive) |
| COc1ccccc1C(=O)Nc1ccc(C)c(S(=O)(=O)N2CCCCC2)c1 | -0.27% (inactive) |
| Cc1ccc(C(=O)Nc2nnc(C3=COCCO3)o2)cc1C | 51.4% (active) |
| CCNC(=O)CC1C(=O)N(c2ccc(F)cc2)C(=O)N1CCc1sccc1C (configuration not stated) | 3.16% (inactive) |
| O=[N+]([O-])c1cc(Br)c(O)c(/C=N/Nc2nc3ccccc3s2)c1 | 67.2% (active) |
| CCCCOC(=O)c1ccc(NC(c2ccc(C)cc2)P(=O)(OC)OC)cc1 (configuration not stated) | 102% (active) |
| Cn1nc(-c2ccccc2)c2cc([N+](=O)[O-])ccc21 | -1.55% (inactive) |
| CS(=O)(=O)C1=NN2C(=N)/C(=C\c3ccc(OCCOc4ccccc4)cc3)C(=O)N=C2S1 | 26.8% (inactive) |
| O=C(O)c1ccc(/C=N/NC(=S)NCc2ccccc2)cc1 | 3.62% (inactive) |
| CN(CCO)c1ccc(/C=N/Nc2nncc3ccccc23)cc1 | 13.7% (inactive) |
| CN(C)c1ccc(C=C2C(=O)OC3(CCCC3)OC2=O)cc1 | 66.8% (active) |
| CC(C)OP(=O)(OC(C)C)C(Nc1ccccc1)c1cccc([N+](=O)[O-])c1 (configuration not stated) | -23.4% (inactive) |
| COc1cccc(CNC(=O)CCC2CCCN(C(=O)c3ccoc3C)C2)c1 (configuration not stated) | -2.45% (inactive) |
| FC(F)(F)c1cc(-c2ccco2)nc(NCc2ccc(Cl)cc2)n1 | -24.6% (inactive) |
| COc1cc(NC(=O)c2ccccc2NS(=O)(=O)c2ccc(Cl)s2)cc(OC)c1 | 90.5% (active) |
| CCCn1nc(Oc2nc(NC(C)C)nc(N(C)C)n2)ccc1=O | 2.18% (inactive) |
| CC(=O)Nc1ccc(NC(=O)[C@@H](NC(=O)c2cccc(C)c2)C(C)C)cc1 | 4.4% (inactive) |
| COc1ccc(NC(=O)C(=O)NCC(=O)Nc2cccc(C(F)(F)F)c2)cc1 | 55.4% (active) |
| COCCN1CCn2c(nc3cc(NS(C)(=O)=O)ccc32)C1 | -7.04% (inactive) |

| SMILES | inhibition |
| --- | --- |
| O=C(O)c1cc([N+](=O)[O-])c(Nc2cccc3ccccc23)c([N+](=O)[O-])c1 | 42.1% (inactive) |
| O=C(OC1CCCCC1=O)c1cccc(S(=O)(=O)NCc2ccccc2)c1 (configuration not stated) | 12.8% (inactive) |
| COc1ccc(-n2nnnc2SCC(=O)c2ccc(OC)c(OC)c2)cc1 | 51.1% (active) |
| COc1ccc(NC2CC(=O)N(C)C2=O)cc1 (configuration not stated) | 20.5% (inactive) |
| COc1ccc2[nH]c(=O)c(CN(Cc3cccnc3)S(=O)(=O)c3ccccc3F)cc2c1 | -7.64% (inactive) |
| Cc1cc(=O)oc2c(C(=O)c3ccccc3)c(OCC(N)=O)ccc12 | 21.9% (inactive) |
| CNC(=O)/C(=C\C=C\c1ccccc1)NC(=O)c1ccc([N+](=O)[O-])cc1 | 4.28% (inactive) |
| O[C@H]1CN(Cc2cccs2)[C@@H](c2ccc(Cl)cc2)C[C@@H]1n1cc(C2CC2)nn1 | -16.1% (inactive) |
| O=C(CN1CCOC1=O)N1CCCC(Nc2ccc(F)c(F)c2)C1 (configuration not stated) | 0.32% (inactive) |
| CCCCn1c(N)c(N(CCC(C)C)C(=O)COC(=O)c2ccc(CC)cc2)c(=O)[nH]c1=O | -14.7% (inactive) |
| COc1cccc(CNC(=O)CCN2C(=S)NC(C)(C)CC2C)c1 (configuration not stated) | 3.81% (inactive) |
| CCn1c(SCC(=O)NC2CC2)nnc1-c1ccccc1OC | 18.7% (inactive) |
| Cc1ccc(/C=N/NC(=S)NC2CCCCC2)o1 | -28.4% (inactive) |
| Cc1cccc(-c2nc(CS(=O)CC(=O)NC(C)CCc3ccccc3)c(C)o2)c1 (configuration not stated) | -5.77% (inactive) |
| CC(C)(C)NC(=O)CN1CCC(NC(=O)C23CC4CC(CC(C4)C2)C3)CC1 | -2.97% (inactive) |
| CCOP(=O)(OCC)C(Nc1ccc([N+](=O)[O-])cc1)c1ccc(Cl)cc1 (configuration not stated) | 40.7% (inactive) |
| Cc1ccc(-n2cc3ccc([N+](=O)[O-])cc3n2)cc1 | -2.01% (inactive) |
| CCN(C(=O)CSc1ncnc2c1cnn2-c1ccccc1)C1CCS(=O)(=O)C1 (configuration not stated) | 4.09% (inactive) |
| COc1ccc([N+](=O)[O-])cc1N(CC(O)Cn1nnc2ccccc21)S(=O)(=O)c1ccc(C)cc1 (configuration not stated) | 67.3% (active) |
| Cn1c(-c2ccc(C(=O)c3ccccc3)s2)nc2ccccc21 | 6.07% (inactive) |
| Cc1cc2c(cc1C)NC(c1ccccn1)C1=C(CC(C)(C)CC1=O)N2 (configuration not stated) | 7.43% (inactive) |
| CC(=O)NNC1=Nc2ccccc2N(C)C(C)C1 (configuration not stated) | 19% (inactive) |
| Cc1cccc(CSc2nnc(C)c(=O)n2N)c1 | 18.4% (inactive) |

| SMILES | inhibition |
| --- | --- |
| Cc1cnc(C(=O)N2CCCC(N3CCN(c4ccccc4F)CC3)C2)cn1 (configuration not stated) | 14.5% (inactive) |
| CCNC(=O)COC(=O)CCNC(=O)c1cccc(C)c1 | 3.93% (inactive) |
| COc1ccc(Cl)cc1C(=O)OCC(=O)NCc1cccs1 | -4.93% (inactive) |
| Cc1cccc(OCCC(=O)Nc2cc(S(=O)(=O)N3CCCCC3)ccc2N2CCOCC2)c1 | -1.67% (inactive) |
| O=C(NCc1ccncc1)c1cccc(NS(=O)(=O)c2ccc(F)c(F)c2)c1 | -1.96% (inactive) |
| CCOc1ccc(NC(=O)Nc2cc(C)on2)cc1 | -27.8% (inactive) |
| N=C1C(c2nc3ccccc3s2)=C(O)CN1NC(=O)c1ccc([N+](=O)[O-])cc1 | 18.1% (inactive) |
| C=CCOc1ccc(/C=C2\SC(=S)N(CCC(=O)O)C2=O)cc1 | 53.9% (active) |
| Cc1ccc(CNC(=O)CCNC(=O)Cn2ccc3ccccc3c2=O)cc1 | 87.1% (active) |
| Fc1ccccc1CNC(=S)Nc1ccc(Cl)cc1 | 66% (active) |
| COC(=O)[C@]1(Cc2ccccc2)N[C@H](CN(C)S(=O)(=O)c2ccc(OC(F)(F)F)cc2)[C@@H]2C(=O)N(Cc3ccccc3)C(=O)[C@@H]21 | -0.07% (inactive) |
| CN1CCN(CC(=O)C23CC4CC(CC(C4)C2)C3)CC1 | 7.99% (inactive) |
| Cc1cc(C)cc(C(=O)NC(CC(N)=O)c2ccc(N3CCC(N4CCCCC4)CC3)c([N+](=O)[O-])c2)c1 (configuration not stated) | 14.9% (inactive) |
| CN(Cc1ccc(CNC[C@H]2O[C@@H](n3cnc4c(N)ncnc43)[C@H](O)[C@@H]2O)o1)S(C)(=O)=O | 15.6% (inactive) |
| Cc1cc(C)c2c(=O)[nH]c(SCC(=O)Nc3ccc(Br)cc3)nc2n1 | -6.59% (inactive) |
| O=C(NC1CC1)C1CCCN(C(=O)NC2CCCCC2)C1 (configuration not stated) | 1.71% (inactive) |
| O=C(O)CC(SCC(=O)Nc1ccc(Br)cc1)C(=O)O (configuration not stated) | 57.3% (active) |
| CCCCCCNC(=O)O[C@]12C[C@@H](C(=O)OC)[C@@H](C(=O)OC)C[C@@]1(O)CN(S(=O)(=O)c1ccc(C)cc1)C2 | -0.13% (inactive) |
| CC1Cc2ccccc2N1C(=O)Cn1cnc2ccccc2c1=O (configuration not stated) | 0.2% (inactive) |
| CCc1ccc(C(=O)NC(=S)Nc2ccccc2N2CCOCC2)cc1 | 125% (active) |
| COC(=O)c1ccc(/C=C2/C(=O)Oc3ccccc32)cc1 | 1.02% (inactive) |
| CCOc1cc(/C=N/NC(=O)OC)ccc1OCCSc1ccc(Cl)cc1 | -13.1% (inactive) |
| COCCN(C(=S)Nc1ccccc1OC)C1CCN(C(C)C)CC1 | -0.52% (inactive) |
